{"source": "PubChem BioAssay AID463173", "about": "(ICCB-Longwood Screening Facility, Harvard Medical School, 2010)", "note": "In all, about 52,000 compounds went through this assay and about 4,300 (8.3%) were called active. Cut-off read from the data, not from the text of the source: active = survival mostly below about 52% (no sharp cut-off); inactive = mostly above about 56%. Only a selection was taken, and actives are over-represented in it overall.", "data": [{"tested_on": "DeltatarO mutant", "assay": "growth inhibition of S. aureus wild type versus tarO mutant, primary screen, teichoic acid synthesis inhibitors, RN4220, OD600 (AID 463173)", "conditions": "OD600, 18 h, active compounds read low, screened at 18.75 µg/mL (by protocol)", "values": [{"smiles": "COc1cc(OC)c(OC)cc1CNCCSc1nnnn1-c1ccccc1", "survival": "61% (inactive)"}, {"smiles": "CCc1ccc(CN2CCc3nc(Nc4ccccc4)ncc3C2)cc1", "survival": "84% (inactive)"}, {"smiles": "COc1ccc2sc(N)nc2c1", "survival": "93% (inactive)"}, {"smiles": "CCOc1cc(CNc2ccc(O)cc2)cc(Cl)c1OCc1ccccc1", "survival": "1% (active)"}, {"smiles": "CNC(=S)NC1CC2CCCC(C1)N2Cc1ccco1", "note": "(stereo not drawn)", "survival": "80% (inactive)"}, {"smiles": "COc1ccccc1NC(=O)c1cc(S(=O)(=O)N(C)C2CCCCC2)ccc1F", "survival": "85% (inactive)"}, {"smiles": "COc1ccc(-c2noc(-c3ccc(N4CCN(C)CC4)c([N+](=O)[O-])c3)n2)cc1", "survival": "42% (active)"}, {"smiles": "Cc1ccc(NC(=O)C2CCCN(c3ncnc4onc(C)c34)C2)c(Cl)c1", "note": "(stereo not drawn)", "survival": "74% (inactive)"}, {"smiles": "CC(C)C(NS(=O)(=O)c1ccc2c(c1)oc(=O)n2C)C(=O)NCCc1ccccc1", "note": "(stereo not drawn)", "survival": "89% (inactive)"}, {"smiles": "CC(NC(=O)c1cccc(NC(=O)c2nsc3ccccc23)c1)c1ccccc1", "note": "(stereo not drawn)", "survival": "115% (inactive)"}, {"smiles": "Cc1cc(C)cc(OCCCn2c(-c3ccc(Cl)cc3)nc3ccccc3c2=O)c1", "survival": "58% (inactive)"}, {"smiles": "COc1cc(C(=O)Nc2ccc(OCc3cc(=O)n4ccc(C)cc4n3)cc2)cc(OC)c1OC", "survival": "8% (active)"}, {"smiles": "CCOC(=O)c1ccc(CN(Cc2ccccc2)S(=O)(=O)c2ccc(Cl)cc2)cc1", "survival": "32% (active)"}, {"smiles": "CCOc1ccc(NC(=O)c2sc3nc4c(c(-c5ccccc5)c3c2N)C(=O)CC(C)(C)C4)cc1", "survival": "49% (inactive)"}, {"smiles": "COc1ccc(NC(=O)CCCSc2nc(-c3ccco3)cc(C(F)(F)F)n2)cc1OC", "survival": "45% (inactive)"}, {"smiles": "Cc1ccc(C)c(C(=O)N2CCC(c3nc4c(nnn4Cc4ccccc4)c(=O)[nH]3)CC2)c1", "survival": "39% (active)"}, {"smiles": "CCc1ccc(NC(=O)c2cnn(-c3ccccc3)c2-n2cccc2)cc1", "survival": "31% (active)"}, {"smiles": "COc1ccccc1NC(=O)c1cc2c(n(-c3ccc(C)cc3)c1=O)CC(C)(C)CC2=O", "survival": "45% (active)"}, {"smiles": "CCCC(=O)Nc1nnc(S(=O)(=O)N(C)c2ccccc2)s1", "survival": "108% (inactive)"}, {"smiles": "CCCCCOc1ccc(C(=O)CCN2CCOCC2)cc1", "survival": "90% (inactive)"}, {"smiles": "Cc1ccc(S(=O)(=O)c2nc(-c3cccc(Cl)c3)oc2NCc2ccccc2)cc1", "survival": "168% (inactive)"}, {"smiles": "Cc1cc(C)c2c(=O)cc(C(=O)Nc3ccccc3Cl)oc2c1", "survival": "62% (inactive)"}, {"smiles": "CCc1ccccc1NC(=O)CSc1nccn1C", "survival": "89% (inactive)"}, {"smiles": "COc1ccc(Cl)cc1NC(=O)Cn1cc(S(=O)(=O)Cc2cccc(Cl)c2)c2ccccc21", "survival": "83% (inactive)"}, {"smiles": "CCOc1ccccc1NC(=O)N1CCCC(c2nc3c(nnn3Cc3ccc(C)cc3)c(=O)[nH]2)C1", "note": "(stereo not drawn)", "survival": "82% (inactive)"}, {"smiles": "CCCCN(C(=O)c1cccc(S(=O)(=O)N2CCCCC2)c1)C1CCS(=O)(=O)C1", "note": "(stereo not drawn)", "survival": "117% (inactive)"}, {"smiles": "CCOc1ccccc1NC(=O)c1ccc(C(=O)Nc2ccccc2OCC)cc1", "survival": "83% (inactive)"}, {"smiles": "CN(C)c1ccc(CNC(=O)c2cnc3sc(N4CCOCC4)nn3c2=O)cc1", "survival": "85% (inactive)"}, {"smiles": "CC(=O)NCCNC(=O)CCCc1nnc2n(C)c(=O)c3sccc3n12", "survival": "93% (inactive)"}, {"smiles": "CCOc1cccc(C(=O)Nc2nnc(S(=O)(=O)N(C)c3ccc(C)cc3)s2)c1", "survival": "75% (inactive)"}, {"smiles": "Cc1ccc(OCC(=O)Nc2ccc(-c3nc4ccc(C)cc4o3)cc2)cc1", "survival": "66% (inactive)"}, {"smiles": "C=CCn1c(SC)nc2c1c(=O)[nH]c(=O)n2C", "survival": "94% (inactive)"}, {"smiles": "CCOc1ccc(NC(=O)NCc2cccn2Cc2ccccc2)cc1", "survival": "72% (inactive)"}, {"smiles": "CCS(=O)(=O)c1ccccc1C(=O)N(Cc1cccnc1)c1nc2cc(C)c(C)cc2s1", "survival": "112% (inactive)"}, {"smiles": "COc1ccc2c(=O)c(NC(=O)Nc3ccc(F)cc3F)c[nH]c2c1", "survival": "92% (inactive)"}, {"smiles": "COc1ccc(OC)c(-c2cc(C(=O)NCc3ccc(Cl)cc3)no2)c1", "survival": "47% (inactive)"}, {"smiles": "O=S1(=O)CCC(NNC(=S)Nc2ccccc2)C1", "note": "(stereo not drawn)", "survival": "100% (inactive)"}, {"smiles": "COc1ccc(Cl)cc1NC(=O)NCCc1c(C)nn(C)c1C", "survival": "-1% (active)"}, {"smiles": "CCc1ccc(CNC(=O)c2cc3c(=O)n(CC)c4ccccc4c3s2)cc1", "survival": "51% (inactive)"}, {"smiles": "Cc1ccc(-c2nn(-c3ccc(F)cc3)c3c2cnc2cc(F)c(F)cc23)cc1", "survival": "82% (inactive)"}, {"smiles": "CCn1cc(C(=O)Nc2ccc(C(C)C)cc2)c2cc(OC)c(OC)cc2c1=O", "survival": "63% (inactive)"}, {"smiles": "CCCOc1ccc(C2C(=O)N(C3CCCCCC3)CC(=O)N2CCC2=CCCCC2)cc1OC", "note": "(stereo not drawn)", "survival": "119% (inactive)"}, {"smiles": "COc1ccc(NC(=O)CC(C)S(=O)(=O)c2cc3c(cc2C)NC(=O)CO3)cc1OC", "note": "(stereo not drawn)", "survival": "88% (inactive)"}, {"smiles": "Cc1cccc(C)c1-n1ncc(C(=O)Nc2ccc3c(c2)OCO3)c1C1CCN(C(=O)OC(C)(C)C)CC1", "survival": "100% (inactive)"}, {"smiles": "CCc1ccccc1NC(=O)Nc1ccc2snnc2c1", "survival": "41% (active)"}, {"smiles": "CCS(=O)(=O)c1ncc(Cl)c(C(=O)Nc2ccccc2)n1", "survival": "52% (inactive)"}, {"smiles": "COc1cc(C(=O)NCC(c2ccco2)S(=O)(=O)c2cccs2)cc(OC)c1OC", "note": "(stereo not drawn)", "survival": "91% (inactive)"}, {"smiles": "COc1cccc(-c2nnc(SCC(=O)N3CCc4ccccc43)o2)c1", "survival": "70% (inactive)"}, {"smiles": "O=C(NCCN1CCOCC1)c1cnn2c(C(F)F)cc(-c3ccccc3)nc12", "survival": "86% (inactive)"}, {"smiles": "CCn1nc(-c2ccccc2)c(-c2ccccc2)c(C(=O)Nc2ccccc2C(N)=O)c1=O", "survival": "77% (inactive)"}, {"smiles": "COc1ccc(C(=O)Nc2ccccc2-c2nc(-c3ccc(OC)cc3)no2)cc1", "survival": "48% (inactive)"}, {"smiles": "CCc1cccc(NC(=O)Cn2nc3c4cc(F)ccc4n(Cc4cccc(C)c4)cc-3c2=O)c1", "survival": "84% (inactive)"}, {"smiles": "CCCCN(CC)C(=O)CSc1c2c(nc3ccc(Cl)cc13)CCCC2", "survival": "-2% (active)"}, {"smiles": "Cc1ccc(C)c2c(N)c3c(nc12)CCCCC3", "survival": "96% (inactive)"}, {"smiles": "Oc1ccc(/C=C/c2nc(-c3ccccc3O)n(-c3ccccc3)n2)c(O)c1", "survival": "-3% (active)"}, {"smiles": "Cc1ccc(-c2nc3sc(CCNC(=O)c4ccc(Br)o4)c(C)n3n2)cc1", "survival": "84% (inactive)"}, {"smiles": "CCC(C)(C)n1nnnc1CN(Cc1ccc(Cl)cc1)CC1CCCO1", "note": "(stereo not drawn)", "survival": "76% (inactive)"}, {"smiles": "Cc1nc(N2CCOCC2)c2c(C(=O)N(C)Cc3ccccc3)c(C)oc2n1", "survival": "118% (inactive)"}, {"smiles": "COc1ccc(Br)cc1CNC(=O)c1cnc2sc(N3CCCC3)nn2c1=O", "survival": "98% (inactive)"}, {"smiles": "CCN(CC)CCNC(=O)c1cn(CC)c2ccc(S(=O)(=O)N(C)C3CCCCC3)cc2c1=O", "survival": "107% (inactive)"}, {"smiles": "CCOc1ccc(Nc2c(S(=O)(=O)c3ccc(C)cc3)cnc3cc(OC)c(OC)cc23)cc1", "survival": "70% (inactive)"}, {"smiles": "Cc1ccc(-c2cc(C(=O)N3CCN(S(=O)(=O)c4ccc(Br)s4)CC3)[nH]n2)c(C)c1", "survival": "70% (inactive)"}, {"smiles": "CCOC(=O)C1CCCN(C(=O)c2c(C)nn(-c3ccc(F)cc3)c2-n2cccc2)C1", "note": "(stereo not drawn)", "survival": "113% (inactive)"}, {"smiles": "Cc1ccc(Nc2c3c(nc4ccccc24)CCC3)cc1F", "survival": "2% (active)"}, {"smiles": "Cc1ccc(OC(=O)c2cc(-c3ccc4c(c3)OCCO4)on2)cc1C", "survival": "-2% (active)"}, {"smiles": "Cc1ccc(Cl)cc1N1CCN(CCCNc2ncnc3onc(-c4ccc(F)cc4)c23)CC1", "survival": "80% (inactive)"}, {"smiles": "CCOC(=O)c1cnc2c(C)c(Cl)ccc2c1NCCc1ccc(OC)c(OC)c1", "survival": "17% (active)"}, {"smiles": "Cc1ccc2c(c1)-c1nc(-c3ccccc3)cc(-c3ccccc3)c1CO2", "survival": "91% (inactive)"}, {"smiles": "Cc1cc(O)c(C(c2ccc(F)cc2)N2CCCCC2)c(=O)n1Cc1ccco1", "note": "(stereo not drawn)", "survival": "75% (inactive)"}, {"smiles": "COc1ccc(NC(=O)Cn2c(SCc3ccc(F)cc3)nc3cccnc32)cc1OC", "survival": "74% (inactive)"}, {"smiles": "CCCCCN1N=C(C)CC1=O", "survival": "39% (active)"}, {"smiles": "Cc1cccc(C(=O)NCC(=O)OCc2cc(=O)n3nc(C)sc3n2)c1", "survival": "82% (inactive)"}, {"smiles": "Cc1c(C(=O)NCc2cccc(Br)c2)oc2ccc3c(c12)C(=O)CC(C)(C)O3", "survival": "61% (inactive)"}, {"smiles": "Cn1c(=O)n(C)c2cc(N3CCOCC3)c(NC(=O)c3ccc(Cl)cc3)cc21", "survival": "87% (inactive)"}, {"smiles": "COc1ccc(CNS(=O)(=O)c2cc3c(cc2Cl)N(C(C)=O)CCO3)cc1", "survival": "74% (inactive)"}, {"smiles": "CCc1ccc(-c2nc3cc(NC(=O)c4ccc(C)c(C)c4)ccc3o2)cc1", "survival": "151% (inactive)"}, {"smiles": "COc1ccc(C2C(C(=O)Nc3ccc(C)cc3C)=C(C)Nc3nc(SCc4cccc(C)c4)nn32)c(OC)c1", "note": "(stereo not drawn)", "survival": "164% (inactive)"}, {"smiles": "Cc1ccc(-n2ncc(C(=O)NCCCN3CCN(c4cccc(Cl)c4)CC3)c2-n2cccc2)cc1", "survival": "75% (inactive)"}, {"smiles": "COc1ccc(CNC(=O)c2ccc3c(c2)CCN3S(=O)(=O)c2ccccc2)cc1", "survival": "36% (active)"}, {"smiles": "O=C(NCCc1ccc(Cl)cc1)c1ccc(CS(=O)(=O)Cc2ccc(F)cc2)o1", "survival": "92% (inactive)"}, {"smiles": "COc1ccc(S(=O)Cc2ccc(C(=O)N3CCN(c4cccc(C)c4C)CC3)o2)cc1", "note": "(stereo not drawn)", "survival": "79% (inactive)"}, {"smiles": "Cc1cccc(C)c1OCc1nc2c3cnn(-c4ccccc4F)c3ncn2n1", "survival": "109% (inactive)"}, {"smiles": "O=S(=O)(NCCc1nnc2ccc(SCc3cccc(Cl)c3)nn12)c1ccccc1", "survival": "58% (inactive)"}, {"smiles": "COc1ccccc1CNC(=O)CCC1N=C2c3ccccc3N=C(SCC(=O)NCCc3ccccc3)N2C1=O", "note": "(stereo not drawn)", "survival": "131% (inactive)"}, {"smiles": "N#CCOc1nc(OCC#N)nc(OCC#N)n1", "survival": "1% (active)"}, {"smiles": "COc1ccccc1N(CC(=O)Nc1ccccc1C(F)(F)F)S(=O)(=O)c1ccc(C)cc1", "survival": "64% (inactive)"}, {"smiles": "Nc1nnc(CSCc2ccccc2)s1", "survival": "109% (inactive)"}, {"smiles": "Cc1ccc2c(=O)cc(C(=O)Nc3c(C(=O)Nc4cccc(Cl)c4)oc4ccccc34)oc2c1", "survival": "36% (active)"}, {"smiles": "COc1cc(NC(=O)Cn2ccn(-c3cc(C)cc(C)c3)c(=O)c2=O)cc(OC)c1", "survival": "71% (inactive)"}, {"smiles": "CCc1cc2c(cc3c(=O)n(CC(=O)NC4CCC(C)CC4)ncn32)s1", "note": "(stereo not drawn)", "survival": "91% (inactive)"}, {"smiles": "COc1ccc(N2CCN(CCCNC(=O)c3ccc4nc(N5CCCCC5)sc4c3)CC2)cc1", "survival": "78% (inactive)"}, {"smiles": "O=C(Nc1nc2c(Cl)cccc2s1)c1ccc(S(=O)(=O)N2CCc3ccccc32)cc1", "survival": "69% (inactive)"}, {"smiles": "O=C(Cc1cccs1)Nc1c(C(=O)Nc2ccc(F)cc2)oc2ccccc12", "survival": "94% (inactive)"}]}]}
